Measurements from PubChem BioAssay (NCATS).
Results filed as inconclusive are left out. Values without a mark were called inactive. Some of the results follow. A call without a number means that no potency is given here. Calls of active or inactive are those of the source. The call rests on the fitted dose curve; in most records, active means well fitted curve in the direction sought with a large enough effect; inconclusive means small, poorly fitted or top-dose-only effect, or another doubt; inactive means no such curve, though single readings can be large; an effect the other way counts as inactive or inconclusive.

How the values were obtained:
[1] = target: DNA polymerase iota (Homo sapiens) (UniProt Q9UNA4); test: qHTS for Inhibitors of Polymerase Iota: Confirmatory Assay for Cherry-picked Compounds (AID 720496); conditions: Pol iota primer extension, TAMRA/BHQ fluorescence; further: potency means the concentration at half of the fitted maximal effect
Sequence of DNA polymerase iota (Homo sapiens) (Q9UNA4 whole entry, looked up): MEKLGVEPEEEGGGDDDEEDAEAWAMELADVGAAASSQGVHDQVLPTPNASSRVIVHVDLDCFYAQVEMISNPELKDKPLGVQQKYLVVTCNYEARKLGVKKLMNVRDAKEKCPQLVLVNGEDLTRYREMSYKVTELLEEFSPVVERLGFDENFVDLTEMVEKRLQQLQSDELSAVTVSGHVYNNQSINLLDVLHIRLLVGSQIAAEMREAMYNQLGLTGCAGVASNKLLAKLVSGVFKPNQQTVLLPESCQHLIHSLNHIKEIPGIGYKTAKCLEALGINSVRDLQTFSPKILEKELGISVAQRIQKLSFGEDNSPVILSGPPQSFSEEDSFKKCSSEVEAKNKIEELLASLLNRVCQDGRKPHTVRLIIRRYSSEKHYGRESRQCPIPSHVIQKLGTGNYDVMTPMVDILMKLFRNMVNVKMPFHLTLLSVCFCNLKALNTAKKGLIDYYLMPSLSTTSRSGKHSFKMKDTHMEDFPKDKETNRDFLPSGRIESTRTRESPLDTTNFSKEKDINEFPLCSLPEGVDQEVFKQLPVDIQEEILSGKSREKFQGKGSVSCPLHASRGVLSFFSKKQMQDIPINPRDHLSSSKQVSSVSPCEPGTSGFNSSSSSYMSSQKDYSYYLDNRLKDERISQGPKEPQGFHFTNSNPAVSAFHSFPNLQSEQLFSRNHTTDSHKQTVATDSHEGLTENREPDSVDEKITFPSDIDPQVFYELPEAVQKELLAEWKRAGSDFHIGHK
Method in brief: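 Read-out is TAMRA fluorescence (525 nm excitation, 598 nm emission) at 0 and 10 min. It reflects strand displacement from a BHQ-2-quenched template by 10 nM Pol iota, with 50 nM final substrate after 15 min compound preincubation.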

[2] = target: Rap guanine nucleotide exchange factor 3 (Homo sapiens) (UniProt O95398); test: Confirmatory qHTS for antagonist of cAMP-regulated guanine nucleotide exchange factor 3 (EPAC1) (AID 1645880); conditions: EPAC1 Rap1B-BODIPY-GDP exchange, fluorescence; activity, negative = inhibition: at 115 µM (top of the series); further: nearly all actives have a fitted effect of over 55% in size; further: potency means the concentration at half of the fitted maximal effect
Sequence of Rap guanine nucleotide exchange factor 3 (Homo sapiens) (O95398 whole entry, looked up): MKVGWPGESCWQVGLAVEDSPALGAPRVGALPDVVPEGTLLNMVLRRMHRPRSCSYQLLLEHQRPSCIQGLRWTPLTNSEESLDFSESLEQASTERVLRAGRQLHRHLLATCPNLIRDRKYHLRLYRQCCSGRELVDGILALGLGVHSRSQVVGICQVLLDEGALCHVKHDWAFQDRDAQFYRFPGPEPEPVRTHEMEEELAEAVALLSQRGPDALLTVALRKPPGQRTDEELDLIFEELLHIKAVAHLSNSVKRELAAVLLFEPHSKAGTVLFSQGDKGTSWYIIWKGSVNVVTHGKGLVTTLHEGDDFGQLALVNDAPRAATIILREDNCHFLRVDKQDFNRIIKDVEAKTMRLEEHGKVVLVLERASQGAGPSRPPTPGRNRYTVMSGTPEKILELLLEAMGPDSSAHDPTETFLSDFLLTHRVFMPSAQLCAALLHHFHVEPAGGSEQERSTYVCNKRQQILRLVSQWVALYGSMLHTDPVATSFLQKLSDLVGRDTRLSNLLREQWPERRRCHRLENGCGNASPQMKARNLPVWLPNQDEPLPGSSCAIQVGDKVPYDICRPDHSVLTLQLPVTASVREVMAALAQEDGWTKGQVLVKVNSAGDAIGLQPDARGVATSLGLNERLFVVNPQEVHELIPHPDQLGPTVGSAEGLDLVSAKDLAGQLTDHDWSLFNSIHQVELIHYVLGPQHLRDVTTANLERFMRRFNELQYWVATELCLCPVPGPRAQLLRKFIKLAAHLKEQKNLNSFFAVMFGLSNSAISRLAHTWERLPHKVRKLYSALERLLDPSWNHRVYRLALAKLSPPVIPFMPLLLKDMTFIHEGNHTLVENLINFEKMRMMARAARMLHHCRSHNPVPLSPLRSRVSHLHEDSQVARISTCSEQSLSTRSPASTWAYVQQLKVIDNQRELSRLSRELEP
Method in brief: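 Nucleotide exchange uses 100 nM EPAC1, 250 nM RAP1B-BODIPY-GDP and 50 uM GDP, with compounds in a concentration-titration series. After 5 min at room temperature, fluorescence (480 nm ex/540 nm em) is read every 5 min for 30 min. Data are normalized to control ATA and DMSO.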

[3] = target: Rap guanine nucleotide exchange factor 3 (Homo sapiens) (UniProt O95398); test: Confirmatory qHTS for agonist of cAMP-regulated guanine nucleotide exchange factor 3 (EPAC1) (AID 1645881); conditions: EPAC1 Rap1B BODIPY-GDP exchange fluorescence; series mostly up to 154 µM;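 further: EPAC1 catalysed release of BODIPY-GDP from Rap1B seen as fluorescence loss; nearly all actives have a fitted effect of over 75% in size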
[4] = target: Rap guanine nucleotide exchange factor 4 (Homo sapiens) (UniProt Q8WZA2); test: Confirmatory qHTS for agonist of cAMP-regulated guanine nucleotide exchange factor 4 (EPAC2) (AID 1645884); conditions: EPAC2 GEF activity, Rap1B-BODIPY-GDP fluorescence; series mostly up to 154 µM;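 further: nucleotide exchange releases bodipy-GDP from Rap1 and this lowers its fluorescence; nearly all actives have a fitted effect of over 65% in size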; further: potency means the concentration at half of the fitted maximal effect
Sequence of Rap guanine nucleotide exchange factor 4 (Homo sapiens) (Q8WZA2 whole entry, looked up): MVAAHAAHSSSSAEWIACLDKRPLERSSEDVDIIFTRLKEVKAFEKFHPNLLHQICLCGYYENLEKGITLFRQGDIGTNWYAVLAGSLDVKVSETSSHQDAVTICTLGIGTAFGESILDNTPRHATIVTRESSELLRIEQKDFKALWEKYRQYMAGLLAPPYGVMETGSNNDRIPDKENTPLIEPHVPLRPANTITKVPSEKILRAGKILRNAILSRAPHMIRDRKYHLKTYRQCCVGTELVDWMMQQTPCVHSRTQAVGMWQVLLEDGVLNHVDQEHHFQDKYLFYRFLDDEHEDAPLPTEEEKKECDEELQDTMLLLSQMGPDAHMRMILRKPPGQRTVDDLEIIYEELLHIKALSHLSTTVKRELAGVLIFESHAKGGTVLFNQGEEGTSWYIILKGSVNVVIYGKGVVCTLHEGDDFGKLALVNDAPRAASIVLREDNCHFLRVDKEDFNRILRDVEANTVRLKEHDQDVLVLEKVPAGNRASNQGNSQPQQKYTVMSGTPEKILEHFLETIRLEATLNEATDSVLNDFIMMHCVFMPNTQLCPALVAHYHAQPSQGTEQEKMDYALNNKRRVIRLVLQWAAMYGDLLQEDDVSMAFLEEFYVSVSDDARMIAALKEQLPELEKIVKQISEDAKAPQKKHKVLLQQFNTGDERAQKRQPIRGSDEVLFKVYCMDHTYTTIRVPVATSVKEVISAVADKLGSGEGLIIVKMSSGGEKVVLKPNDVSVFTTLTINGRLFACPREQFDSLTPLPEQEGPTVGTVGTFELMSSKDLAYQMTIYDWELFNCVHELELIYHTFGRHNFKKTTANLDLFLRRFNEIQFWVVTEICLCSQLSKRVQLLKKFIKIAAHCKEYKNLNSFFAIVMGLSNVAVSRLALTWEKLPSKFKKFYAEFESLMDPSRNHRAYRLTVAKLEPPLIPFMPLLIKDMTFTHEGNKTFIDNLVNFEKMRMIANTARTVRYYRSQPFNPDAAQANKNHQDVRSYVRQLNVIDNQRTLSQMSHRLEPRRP

[5] = target: Rap guanine nucleotide exchange factor 4 (Homo sapiens) (UniProt Q8WZA2); test: Confirmatory qHTS for antagonist of cAMP-regulated guanine nucleotide exchange factor 4 (EPAC2) (AID 1645885); conditions: EPAC2 Rap1B-BODIPY-GDP exchange fluorescence, biochemical; series mostly up to 12.7 µM; further: nearly all actives have a fitted effect of over 25% in size
[6] = target: Rap guanine nucleotide exchange factor 3 (Homo sapiens) (UniProt O95398); test: Counterscreen qHTS for antagonist of cAMP-regulated guanine nucleotide exchange factor 3 (EPAC1) (AID 1645888); conditions: Rap1B-BODIPY-GDP nucleotide exchange, fluorescence; series mostly up to 154 µM;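 further: fluorescence loss as bound BODIPY-GDP is released from Rap1B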
Method in brief: (§1)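 Rap1B-BODIPY-GDP 250 nM + GDP 50 uM; cpds 7-pt, final 9.74 nM–152 uM (activator mode) or from 7.32 nM upwards (inhibitor mode); RT; FI 480/540 nm at 5 and 30 min, then ± cAMP, reread.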

[7] = target: Rap guanine nucleotide exchange factor 3 (Homo sapiens) (UniProt O95398); test: Counterscreen qHTS for agonist of cAMP-regulated guanine nucleotide exchange factor 3 (EPAC1) (AID 1645889); conditions: EPAC1 Rap1B-BODIPY-GDP exchange, fluorescence; series mostly up to 154 µM; further: nearly all actives have a fitted effect of over 40% in size
Method in brief: as §1

[8] = target: Lethal(3)malignant brain tumor-like protein 1 (Homo sapiens) (UniProt Q9Y468); test: qHTS Assay for the Inhibitors of L3MBTL1: Hit Validation (AID 540279); conditions: L3MBTL1 methyl-lysine binding inhibition, biochemical qHTS; further: potency means the concentration at half of the fitted maximal effect; nearly all actives have a fitted effect of over 70% in size
Sequence of Lethal(3)malignant brain tumor-like protein 1 (Homo sapiens) (Q9Y468 whole entry, looked up): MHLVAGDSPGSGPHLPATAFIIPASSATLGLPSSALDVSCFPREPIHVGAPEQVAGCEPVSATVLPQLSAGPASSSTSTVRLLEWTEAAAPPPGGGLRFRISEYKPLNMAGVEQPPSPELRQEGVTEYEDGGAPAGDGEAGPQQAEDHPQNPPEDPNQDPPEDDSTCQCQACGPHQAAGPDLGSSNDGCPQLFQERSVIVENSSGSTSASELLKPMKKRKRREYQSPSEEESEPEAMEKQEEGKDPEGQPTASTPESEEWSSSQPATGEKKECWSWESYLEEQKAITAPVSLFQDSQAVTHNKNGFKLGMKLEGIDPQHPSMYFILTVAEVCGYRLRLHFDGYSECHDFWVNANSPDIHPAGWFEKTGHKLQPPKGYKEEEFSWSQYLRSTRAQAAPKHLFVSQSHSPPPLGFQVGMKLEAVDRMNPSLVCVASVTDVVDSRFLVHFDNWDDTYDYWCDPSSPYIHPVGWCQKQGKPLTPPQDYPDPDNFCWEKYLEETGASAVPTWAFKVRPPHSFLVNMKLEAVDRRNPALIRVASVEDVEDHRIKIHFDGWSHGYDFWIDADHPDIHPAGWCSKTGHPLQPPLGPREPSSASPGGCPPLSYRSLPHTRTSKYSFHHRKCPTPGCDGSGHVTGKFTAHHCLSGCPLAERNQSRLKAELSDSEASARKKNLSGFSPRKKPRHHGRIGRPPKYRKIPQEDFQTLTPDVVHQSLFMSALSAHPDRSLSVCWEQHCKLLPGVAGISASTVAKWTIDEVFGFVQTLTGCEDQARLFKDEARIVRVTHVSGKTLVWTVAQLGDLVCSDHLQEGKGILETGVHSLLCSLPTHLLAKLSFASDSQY
Method in brief: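 AlphaScreen displacement: 50 nM L3MBTL1 bound to 75 nM biotin-H3K9me1 peptide for 30 min, compound added for 30 min at room temperature, then beads at 10 ug/mL final for 30 min in the dark. Cefsulodin titration served as intraplate control.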

[9] = target: DNA polymerase kappa (Homo sapiens) (UniProt Q9UBT6); test: qHTS for Inhibitors of Polymerase Kappa: Confirmatory Assay for Cherry-picked Compounds (AID 720501); conditions: purified Pol-kappa, fluorescent strand-displacement substrate; further: potency means the concentration at half of the fitted maximal effect
Sequence of DNA polymerase kappa (Homo sapiens) (Q9UBT6 whole entry, looked up): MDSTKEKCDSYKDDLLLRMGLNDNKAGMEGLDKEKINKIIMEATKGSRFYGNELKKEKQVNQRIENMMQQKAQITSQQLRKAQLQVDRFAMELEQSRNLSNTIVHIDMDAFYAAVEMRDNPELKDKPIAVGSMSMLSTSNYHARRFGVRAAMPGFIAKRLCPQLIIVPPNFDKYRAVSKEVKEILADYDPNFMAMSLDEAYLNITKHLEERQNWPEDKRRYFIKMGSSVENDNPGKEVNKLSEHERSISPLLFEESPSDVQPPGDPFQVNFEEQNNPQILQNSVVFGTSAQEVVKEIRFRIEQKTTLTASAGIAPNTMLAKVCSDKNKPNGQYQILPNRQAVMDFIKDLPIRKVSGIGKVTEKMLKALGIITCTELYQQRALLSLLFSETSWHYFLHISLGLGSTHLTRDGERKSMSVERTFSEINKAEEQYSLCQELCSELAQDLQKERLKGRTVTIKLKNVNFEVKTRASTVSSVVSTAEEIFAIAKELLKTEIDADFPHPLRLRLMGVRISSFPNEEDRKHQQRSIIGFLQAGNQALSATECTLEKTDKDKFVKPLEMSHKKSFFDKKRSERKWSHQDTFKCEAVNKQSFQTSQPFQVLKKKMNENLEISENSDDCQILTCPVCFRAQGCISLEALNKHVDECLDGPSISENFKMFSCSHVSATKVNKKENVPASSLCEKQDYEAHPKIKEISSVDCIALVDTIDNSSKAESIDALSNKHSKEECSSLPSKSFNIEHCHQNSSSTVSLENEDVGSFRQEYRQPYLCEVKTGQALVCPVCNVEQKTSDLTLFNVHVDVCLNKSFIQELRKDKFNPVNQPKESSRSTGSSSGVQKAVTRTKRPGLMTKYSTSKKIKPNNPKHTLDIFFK
Method in brief: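 Strand-displacement fluorescence read-out: TAMRA reporter released from a BHQ-2-quenched template, measured at 525/598 nm over a 10 min kinetic window. Substrate was 50 nM final; enzyme was 10 nM Pol-kappa, preincubated 15 min at room temperature with compound.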

[10] = target: Tumor susceptibility gene 101 protein (Homo sapiens) (UniProt Q99816); test: qHTS Assay for Iinhibitors of HIV-1 Budding by Blocking the Interaction of PTAP/TSG101: Hit Validation (AID 651600); conditions: PTAP peptide/TSG101 UEV interaction, biochemical assay; series mostly up to 57.5 µM; further: nearly all actives have a fitted effect of over 70% in size
Sequence of Tumor susceptibility gene 101 protein (Homo sapiens) (Q99816 whole entry, looked up, the tested form may be a part): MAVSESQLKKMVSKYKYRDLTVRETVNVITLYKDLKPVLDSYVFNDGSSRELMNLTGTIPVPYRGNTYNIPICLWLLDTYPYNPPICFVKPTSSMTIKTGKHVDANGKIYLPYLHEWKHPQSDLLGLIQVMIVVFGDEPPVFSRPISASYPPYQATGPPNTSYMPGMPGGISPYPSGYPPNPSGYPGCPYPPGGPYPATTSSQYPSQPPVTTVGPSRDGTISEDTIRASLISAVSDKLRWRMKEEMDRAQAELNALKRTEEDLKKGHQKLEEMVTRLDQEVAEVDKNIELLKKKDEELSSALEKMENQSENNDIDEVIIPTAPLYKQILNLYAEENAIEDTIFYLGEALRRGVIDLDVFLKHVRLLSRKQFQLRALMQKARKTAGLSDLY
Method in brief: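 FITC-PTAP peptide (50 nM final) binding to Tsg101 binding domain (10 uM final) was measured by polarization after 20 min at r.t. with compounds, in 10 mM HEPES pH 7.5 buffer with 0.15 M NaCl and 0.01% Tween 20.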

Row | SMILES | Potency [1] | Potency [2] | Potency [3] | Potency [4] | Potency [5] | Potency [6] | Potency [7] | Potency [8] | Potency [9] | activation [4] | activity change, negative = inhibition [6] | activation [7] | Potency [10]
1 | COC(=O)c1ccc(COc2ccc(/C=C/C(=O)c3ccc(OC)c(CSCC(=O)O)c3)cc2OC)cc1 | 75.2 µM (active) | 37.9 µM (active) | inactive | inactive | inactive | inactive | inactive | – | – | – | – | – | –
2 | Cc1ccc(N=C2NC(=O)/C(=C/C=C/c3ccco3)S2)cc1C | 47.4 µM (active) | 12.6 µM (active) | inactive | – | inactive | – | – | 21.2 µM (active) | 47.4 µM (active) | -4% [at 17.1 µM, percent relative to cAMP agonist control] | 5.98% [at 30.8 µM] | 25.8% [at 30.8 µM] | –
3 | N=c1c(S(=O)(=O)c2ccc(Br)cc2)cc2c(=O)n3ccccc3nc2n1Cc1ccccc1 | – | 50.1 µM (active) | inactive | – | inactive | – | – | – | – | -5.31% [at 17.1 µM, percent relative to cAMP agonist control] | -6.58% [at 30.8 µM] | 9.82% [at 30.8 µM] | inactive
4 | O=C(N/N=C/c1ccccc1Cl)c1[nH]c2ccc(Br)cc2c1-c1ccccc1 | – | inactive | inactive | 126 µM (active) | inactive | inactive | – | – | – | – | – | – | inactive
